Screening data as filed in PubChem BioAssay.
Efflux pump mplx = inhibitors of Candida efflux pumps in yeast, primary screen, S. cerevisiae, Nile Red, multiplex. inhibition, % at 10 µM. 0.44% of 330,000 active. S. cerevisiae Candida pump triplex;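 active = plate passing quality check with inhibition over a set limit, or well fluorescence over plate mean plus 4 SD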;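 also: Nile Red retained in pooled yeast measured as flow cytometry median fluorescence; 0% = buffer negative control and 100% = Enniatin B positive control; higher means more Nile Red kept so more efflux inhibition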
ATG4B inhibitor = ATG4B protease inhibitors, primary screen, biochemical, fluorescence, uHTS | Cysteine protease ATG4B (Homo sapiens), Q9Y4P1 | ATG4B cleavage of LC3-PLA2, NBD-HPC fluorescence, 1 h | inhibition, % at 8.33 µM | 0.51% of 340,000 active; in the data active = inhibition above about 40%
GRK2 inh = compounds blocking aptamer binding on GRK2 – biochemical, human GRK2, bead flow cytometry, HTS, primary screen. Beta-adrenergic receptor kinase 1 (Homo sapiens), P25098. FAM-aptamer displacement from GRK2. inhibition of aptamer binding, % at 10 µM. 0.59% of 330,000 active;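 active = inhibition of aptamer binding above 40%, roughly 3 SD of noise, on plates passing a quality check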;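 also: median bead fluorescence of bound FAM aptamer so fluorescent compounds give negative values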
Target sequence (P25098 whole entry, looked up): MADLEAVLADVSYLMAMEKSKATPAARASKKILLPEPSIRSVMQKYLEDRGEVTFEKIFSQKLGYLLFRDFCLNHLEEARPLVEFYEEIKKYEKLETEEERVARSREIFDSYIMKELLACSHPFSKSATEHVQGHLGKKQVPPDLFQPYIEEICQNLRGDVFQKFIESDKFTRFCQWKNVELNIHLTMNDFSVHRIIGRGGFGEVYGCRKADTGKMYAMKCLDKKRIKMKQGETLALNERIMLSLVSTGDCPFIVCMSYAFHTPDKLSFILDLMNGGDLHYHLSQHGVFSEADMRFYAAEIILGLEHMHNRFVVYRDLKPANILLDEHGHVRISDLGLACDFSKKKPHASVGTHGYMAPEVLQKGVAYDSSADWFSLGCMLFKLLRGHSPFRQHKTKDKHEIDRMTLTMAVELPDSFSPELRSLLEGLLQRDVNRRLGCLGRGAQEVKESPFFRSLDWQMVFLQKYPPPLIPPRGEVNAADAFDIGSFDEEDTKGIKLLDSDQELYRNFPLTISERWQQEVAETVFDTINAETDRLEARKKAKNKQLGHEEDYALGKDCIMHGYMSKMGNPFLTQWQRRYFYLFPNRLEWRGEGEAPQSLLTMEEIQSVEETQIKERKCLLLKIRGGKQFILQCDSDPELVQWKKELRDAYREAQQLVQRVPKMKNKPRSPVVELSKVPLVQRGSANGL
Yeast superoxide = reduction of superoxide in aged yeast, primary screen, HTS | S. cerevisiae aged cells, superoxide DHE fluorescence; stronger effect = lower value | superoxide response (% of plate mean), % at 10 µM | 0.18% of 330,000 active | AID 2690, 2010;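 active = superoxide response under a set limit, about three screen SD below normal, cut at about 65% in these data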;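 also: yeast aged for seven days with compound at 30 °C before DHE staining; 100% = average MFI of all compound-treated wells on the plate with controls excluded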
ATG4B conf = ATG4B protease inhibitors, retest, confirmation, biochemical, fluorescence, single concentration; inhibition, % at 8.33 µM; AID 504757, 2011; shares compounds with ATG4B inhibitor; ATG4B protease fluorescent substrate cleavage assay; 92% of 320 active; in the data active = inhibition above about 39%
PLA2 ctr = PLA2 enzyme inhibition, counter-screen for ATG4B inhibitor project, biochemical, single concentration, uHTS hits; shares compounds with ATG4B inhibitor; purified PLA2, NBD-C6-HPC fluorescence, 45 min; inhibition, % at 8.33 µM; 66% of 1,600 active; in the data active = inhibition above about 50%
* marks the source's active call; other numbers are inactive results; · = no result given. This is a sample that favours compounds with a hit; in the whole collection about 1.6% have one here.

SMILES | Efflux pump mplx | ATG4B inhibitor | GRK2 inh | Yeast superoxide | PLA2 ctr | others
O=C(Nc1ccc([N+](=O)[O-])cc1)Nc1ccc(N2CCOCC2)c2nonc12 | 0.1 | 3.7 | 0.0 | 104.3 | ·
C[C@H](NS(=O)(=O)OCC(Cl)(Cl)Cl)C1CC1c1ccccc1 (some centres not stated) | 0.0 | 8.2 | 2.0 | 97.8 | ·
CCN(CC)c1nc(-c2ccccc2)nc2ccccc12 | 0.0 | 1.5 | 4.0 | 101.3 | ·
COc1ccc(C(=O)N2CCC(C(=O)O)CC2)c2ccccc12 | -0.1 | 2.2 | 0.0 | 101.0 | ·
O=C1CN(c2nc(-c3cccs3)nc3sc4c(c23)CCCC4)CCN1 | -0.2 | 75.8* | 1.0 | 93.5 | 87.1*
O=C(O)c1cc(N2N=C(C(F)(F)F)/C(=C/C=C/c3ccco3)C2=O)ccc1Cl | · | 95.8* | · | · | 78.4*
CC1(C)CC(=O)N(c2ccc(C#N)cc2)C(=O)C1 | 0.0 | -2.6 | 0.0 | 94.3 | ·
Oc1ccccc1-c1cc(-c2ccccc2)n[nH]1 | -0.2 | -2.8 | 0.0 | 81.8 | ·
Cn1cccc1C(=O)NC(=O)COC(=O)CC12CC3CC(CC(Br)(C3)C1)C2 | 0.1 | 61.4* | 0.0 | 79.4 | 72.9*
CCc1nc(N2CCN(S(C)(=O)=O)CC2)c2c3c(sc2n1)CCCC3 | -0.2 | 46.9* | 0.0 | 97.1 | 49.5
O=C(COC(=O)CC12CC3CC(CC(Br)(C3)C1)C2)NC(=O)NCc1ccco1 | 0.1 | -6.9 | 2.0 | 92.6 | ·
NC(=O)c1cccnc1OCC(F)(F)F | -0.1 | -5.5 | 2.0 | 104.9 | ·
N#CCc1nn(-c2ccc(Cl)cc2)c(N)c1C#N | -0.1 | 1.9 | 1.0 | 99.7 | ·
Cc1ccc(C)c(NS(=O)(=O)c2ccc3[nH]c(=O)oc3c2)c1 | -0.1 | -8.8 | 4.0 | 95.4 | ·
Cc1cc(C)n(-c2nnc(NC(C)(C)C)nn2)n1 | -0.1 | -9.1 | 3.0 | 90.8 | ·
O=C(c1ccc(Cl)c(S(=O)(=O)Nc2ccccc2C(=O)N2CCc3ccccc3C2)c1)N1CCc2ccccc2C1 | 0.6 | 47.9* | 1.0 | 91.1 | 37.9 | ATG4B conf=62.5*
Cc1ccsc1/C=C/C1=Cc2c(sc(NC(=O)CSc3n[nH]c(N)n3)c2C#N)C(C)(C)C1 | 0.2 | 66.1* | 9.0 | 91.3 | 52.1*
CCCOc1ccc(-c2nc(SCc3ccccc3)[nH]c(=O)c2C#N)cc1OC | 0.1 | 52.4* | 0.0 | 103.0 | 85.0*
COc1cc(-c2nnc(SCC(=O)c3ccccc3)o2)cc(OC)c1OC | 0.1 | 2.6 | 0.0 | 113.3 | ·
O=C(O)c1cccc(-n2cccc2/C=C\[N+](=O)[O-])c1 | 0.0 | 7.8 | 18.0 | 106.8 | ·
N#Cc1c(N)[nH]c2ccc(Sc3ccccc3)cc12 | · | 41.2* | · | · | 40.1 | ATG4B conf=67.7*
CCN(C(=O)c1ccc2c(=O)n3c(nc2c1)CCCCC3)c1ccccc1C | -0.2 | -3.9 | 3.0 | 85.5 | ·
N#C/C(=C\c1ccccc1[N+](=O)[O-])c1nc(C2CC2)cs1 | 0.2 | 48.4* | 0.0 | 76.5 | 62.7*
COc1ccc(-n2c(Cc3cccn3C)nnc2SCC(=O)Nc2ccc(F)cc2F)cc1 | -0.2 | 2.6 | 0.0 | 107.0 | ·
COc1cc(/C=C/C(=O)O)cc(S(=O)(=O)Nc2cc(Cl)c(Cl)cc2Cl)c1OC | 0.0 | 41.1* | 2.0 | 99.8 | 7.3 | ATG4B conf=52.1*
SMILES | Efflux pump mplx | ATG4B inhibitor | GRK2 inh | Yeast superoxide | PLA2 ctr | others
Cc1c(C(=O)Nc2nccs2)sc2nc(-c3cccs3)cc(C(F)(F)F)c12 | 0.2 | 49.5* | 1.0 | 106.2 | 7.8
CC(C)N(C(=O)[C@H]1C[C@H](CC(=O)NC(C)(C)C)C(=O)N2CCc3c([nH]c4cc(-c5ccco5)ccc34)[C@]12C)C(C)C | 0.4 | · | 2.0 | 88.9 | ·
CNC(=O)[C@@H]1CCC(=O)N1 | 0.3 | 3.5 | 6.0 | 94.7 | ·
O=c1oc(-c2cccs2)nc2sc3c(c12)CCCC3 | -0.1 | -5.4 | 1.0 | 121.4 | ·
O=C(N/N=C/c1ccc(-c2ccc(Cl)c(C(=O)O)c2)o1)c1cc2c(ccc3ccccc32)o1 | -0.2 | 42.4* | 27.0 | 114.0 | 63.1*
Cc1occc1C(=O)Nc1ccccc1C#N | 0.5 | 0.8 | 0.0 | 100.0 | ·
CC(=O)c1cccc(NC(=O)C2C3C=CC(C3=C(c3ccccc3)c3ccccc3)C2C(=O)O)c1 (configuration not stated) | 0.3 | 78.9* | 6.0 | 100.2 | 90.4*
Cc1c(Cl)cccc1NC(=S)NCCc1ccc(Cl)cc1 | 0.0 | 85.6* | 0.0 | 98.7 | 88.6*
Cc1noc(C)c1NC(=O)N(C)C[C@@H]1Oc2ccc(NC(=O)Cc3cn(C)c4ccccc34)cc2CC(=O)N([C@H](C)CO)C[C@@H]1C | 0.1 | -10.9 | 0.0 | 94.8 | ·
CCN(Cc1ccccc1)c1c(C(=O)O)cnc2c1cnn2C | -0.1 | -12.8 | 3.0 | 99.4 | ·
Cc1c(Cl)cccc1NC(=S)NCCc1ccc(F)cc1 | 0.0 | 70.5* | 0.0 | 107.5 | 77.4*
CC(C)(C)[C@H]1COC(=O)[C@H](NC(=O)OCC2c3ccccc3-c3ccccc32)C/C=C\C[C@@H](CC(=O)N[C@@H](CO)Cc2ccccc2)C(=O)N1 | -0.1 | -10.8 | 6.0 | 89.5 | ·
Cc1ccc(-c2cc(-c3ccccc3[N+](=O)[O-])[nH]n2)c(O)c1 | 0.1 | 60.6* | 3.0 | 103.9 | 75.0*
COc1ccc(-c2nc(C#N)c(N3CCC(C(N)=O)CC3)o2)cc1 | 0.2 | -3.9 | 0.0 | 106.3 | ·
NC(=O)c1ccc(N=Nc2c(O)c3ccccc3[nH]c2=O)cc1 | 0.0 | · | 3.0 | 103.0 | ·
O=C(COC(=O)c1cc(Cl)ccc1[N+](=O)[O-])NCc1ccc(Cl)cc1Cl | 0.0 | 52.4* | 0.0 | 98.6 | 45.5 | ATG4B conf=64.9*
Cc1ccc(C(=O)NN2C(=O)CSC2=S)cc1 | 0.0 | -7.1 | 0.0 | 98.7 | ·
CCc1ccc(NC(=O)CC2C(=O)N(c3ccc(C)cc3)C(=O)N2C2CC2)cc1 (configuration not stated) | -0.1 | -5.4 | 1.0 | 102.2 | ·
Fc1cccc(Cl)c1CNc1ccc(N2CCCC2)cc1 | 0.0 | 58.8* | 0.0 | 85.4 | 58.0*
Cc1cc(C)cc(NC(=O)c2nnn(Cc3cc(C)ccc3C)c2N)c1 | 0.3 | 57.0* | 1.0 | 139.3 | 77.8*
O=C(NCCCc1ccc(F)cc1)C1CCC(=O)N(CC2CCCCC2)C1 (configuration not stated) | 0.0 | 7.6 | 0.0 | 90.1 | ·
Cc1ccc(N=C2SC(C(=O)Nc3ccc(OC(F)(F)F)cc3)C(N)=C2C(=O)Nc2c(C)cc(C)cc2C)cc1 (configuration not stated) | 0.2 | 61.9* | 4.0 | 76.4 | 61.5*
Cc1nn(-c2ccccc2)c(N)c1N=Nc1ccc2ccccc2c1 | -0.1 | 78.2* | 3.0 | 106.0 | 91.5*
